Results on seven molecules are retold here after PubChem BioAssay (EPA / NIEHS).

The nature of test [1]: ATG_PBREM_CIS: Attagene CIS-FACTORIAL HepG2 Assay for human Phenobarbital-responsive Enhancer Module (PBREM) (AID 2282955). To be noted: HepG2 PBREM cis-reporter, Attagene multiplexed transcription; actives raise or lower the signal. A digest of the protocol: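 After a 24 h incubation with test chemical, transfected HepG2 cells yield total RNA; reporter-specific RT-PCR products are fluorescently labelled, HpaI-digested and resolved by capillary electrophoresis against ROX size standards.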

Test [2] deals with Paired box protein Pax-6 (Homo sapiens) (UniProt P26367). Description: ATG_Pax6_CIS: Attagene CIS-FACTORIAL HepG2 Assay for human Paired Box 6 (PAX6) (AID 2282956). The settings on record: HepG2 CIS-FACTORIAL PAX6 reporter transcription, RNA readout; actives raise or lower the signal. A digest of the protocol: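 Readout: reporter transcript fluorescence after RT-PCR and capillary electrophoresis. Cells: HepG2, transiently transfected with cis-regulated MRTUs. Exposure 24 h. Gain or loss of signal fitted bidirectionally relative to DMSO.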
Paired box protein Pax-6 (Homo sapiens), sequence (P26367 whole entry, looked up): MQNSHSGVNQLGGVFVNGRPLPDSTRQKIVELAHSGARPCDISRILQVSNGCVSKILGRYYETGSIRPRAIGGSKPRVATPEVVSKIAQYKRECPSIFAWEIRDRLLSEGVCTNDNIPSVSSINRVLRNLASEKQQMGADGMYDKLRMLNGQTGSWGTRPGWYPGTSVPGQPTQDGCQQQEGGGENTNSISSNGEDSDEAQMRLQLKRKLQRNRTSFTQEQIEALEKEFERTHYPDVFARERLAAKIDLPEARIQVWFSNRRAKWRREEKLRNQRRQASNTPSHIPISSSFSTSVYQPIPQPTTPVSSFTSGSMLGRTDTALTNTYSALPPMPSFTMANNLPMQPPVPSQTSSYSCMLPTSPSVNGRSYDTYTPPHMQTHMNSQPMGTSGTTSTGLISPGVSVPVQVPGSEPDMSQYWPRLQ

The nature of test [3]: ATG_PXRE_CIS: Attagene CIS-FACTORIAL HepG2 Assay for human Pregnane X Receptor Element (PXRE) (AID 2282957). The settings on record: HepG2 Attagene CIS-FACTORIAL PXRE reporter, mRNA; actives raise or lower the signal. The gist of the method:
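Using HepG2 transfected with multiple reporter transcription units, endogenous factor-driven transcription was scored as reporter mRNA after 24 h exposure.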

Test [4] is described as follows: ATG_PPRE_CIS: Attagene CIS-FACTORIAL HepG2 Assay for human Peroxisome Proliferator-activated Response Element (PPRE) (AID 2282958). The settings on record: HepG2 PPRE cis-element reporter, Attagene transcription factor profiling; actives raise or lower the signal. A digest of the protocol: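 Multiplexed reporter transcription units under cis-regulatory promoters were transfected into HepG2 cells to capture endogenous factor activity. A 24 h incubation preceded RNA isolation and fluorescent RT-PCR fragment analysis.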

Test [5] in a line: ATG_Sox_CIS: Attagene CIS-FACTORIAL HepG2 Assay for human SRY-box transcription factor (SOX) (AID 2282960). To be noted: HepG2 Attagene cis-factorial SOX reporter, mRNA; actives raise or lower the signal. A digest of the protocol:
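After 24 h of chemical treatment, transfected HepG2 reporter cells are lysed for total RNA. Transcript levels come from RT-PCR with labelled primer extension and capillary electrophoresis, analysed bidirectionally versus DMSO.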

Test [6] deals with Transcription factor Sp1 (Homo sapiens) (UniProt P08047). Description: ATG_Sp1_CIS: Attagene CIS-FACTORIAL HepG2 Assay for human Specificity Protein 1 (Sp1) (AID 2282961). The settings on record: HepG2 Sp1 cis-reporter transcription, actives raise or lower the signal. A digest of the protocol: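 Sp1-driven reporter mRNA, read as capillary electrophoresis fluorescence after RT-PCR, in transiently transfected HepG2 cells dosed for 24 h; signal change in either direction relative to DMSO.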
Transcription factor Sp1 (Homo sapiens), sequence (P08047 whole entry, looked up): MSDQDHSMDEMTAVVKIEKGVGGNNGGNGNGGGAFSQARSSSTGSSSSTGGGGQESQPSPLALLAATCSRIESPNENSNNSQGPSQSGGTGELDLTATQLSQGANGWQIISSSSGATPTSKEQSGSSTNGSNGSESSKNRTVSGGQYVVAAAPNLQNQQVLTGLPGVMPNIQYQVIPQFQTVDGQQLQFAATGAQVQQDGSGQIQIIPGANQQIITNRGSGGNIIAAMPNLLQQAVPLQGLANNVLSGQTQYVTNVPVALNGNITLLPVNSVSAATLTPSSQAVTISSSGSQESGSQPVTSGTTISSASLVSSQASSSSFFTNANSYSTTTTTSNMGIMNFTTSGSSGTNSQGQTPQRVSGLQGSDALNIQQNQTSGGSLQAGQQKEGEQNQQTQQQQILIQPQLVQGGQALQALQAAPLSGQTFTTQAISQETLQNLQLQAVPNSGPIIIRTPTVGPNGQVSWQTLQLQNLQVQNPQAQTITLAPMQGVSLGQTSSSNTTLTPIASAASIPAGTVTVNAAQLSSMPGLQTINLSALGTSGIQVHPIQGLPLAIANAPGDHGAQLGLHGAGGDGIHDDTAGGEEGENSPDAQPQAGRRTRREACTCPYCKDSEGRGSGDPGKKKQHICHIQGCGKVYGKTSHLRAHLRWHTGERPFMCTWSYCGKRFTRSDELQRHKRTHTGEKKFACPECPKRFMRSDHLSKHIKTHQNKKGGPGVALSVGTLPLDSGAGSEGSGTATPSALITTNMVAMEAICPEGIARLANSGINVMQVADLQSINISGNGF

Test [7] can be described thus: ATG_SREBP_CIS: Attagene CIS-FACTORIAL HepG2 Assay for human Sterol Regulatory Element Binding (SREBP) (AID 2282962). To be noted: HepG2 Attagene cis-factorial SREBP reporter, mRNA; actives raise or lower the signal. The gist of the method:
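Readout: fluorescent reporter-transcript peaks resolved by capillary electrophoresis after RT-PCR. Cells were human HepG2 carrying transfected cis-promoter reporter constructs, dosed for 24 h. Gain or loss of signal was fitted against DMSO controls.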

The target of test [8] is Signal transducer and activator of transcription 3 (Homo sapiens) (UniProt P40763). Description: ATG_STAT3_CIS: Attagene CIS-FACTORIAL HepG2 Assay for human Signal Transducer and Activator of Transcription 3 (STAT3) (AID 2282963). The settings on record: HepG2, Attagene cis-factorial STAT3 reporter transcription; actives raise or lower the signal. A digest of the protocol:
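Readout: fluorescent reporter mRNA fragments resolved by capillary electrophoresis. Setup: HepG2 transfected with MRTUs reporting endogenous transcription-factor activity, dosed 24 h. Gain or loss of signal fitted bidirectionally against DMSO control.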

The nature of test [9]: ATG_TA_CIS: Attagene CIS-FACTORIAL HepG2 Assay for human TA Basal Promoter (AID 2282964). The settings on record: HepG2 Attagene CIS-factorial TA basal promoter reporter; actives raise or lower the signal. The gist of the method:
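Steps: transfect HepG2 with MRTUs; dose 24 h; isolate RNA, DNase-treat, reverse-transcribe; PCR and FAM-label reporter cDNA; digest with HpaI 2h at 37 C; run capillary electrophoresis. Activity fitted both directions against DMSO.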

Test [10] is described as follows: ATG_TCF_b_cat_CIS: Attagene CIS-FACTORIAL HepG2 Assay for human T-Cell-Factor with beta-catenin (TCF/b-cat) (AID 2282965). The settings on record: HepG2 TCF/beta-catenin cis-reporter transcription, actives raise or lower the signal. A digest of the protocol:
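Cells of the HepG2 line carry transiently transfected reporter units whose promoters respond to endogenous factors. Twenty-four hours post-dosing, reporter mRNA induction is measured by fluorescent RT-PCR and capillary electrophoresis, with DMSO as baseline.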

Test [11] is described as follows: ATG_TAL_CIS: Attagene CIS-FACTORIAL HepG2 Assay for human TAL Basal Promoter (AID 2282966).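 Further: background control endpoint measuring basal TAL promoter reporter mRNA not a specific factor.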 The settings on record: HepG2 Attagene cis-factorial TAL promoter reporter; actives raise or lower the signal. A digest of the protocol:
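After 24 hours of chemical exposure, transfected HepG2 cells yielded RNA that was converted to 6-FAM-labelled, HpaI-digested reporter fragments for capillary electrophoresis. Values derive from bidirectional fitting against DMSO controls.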

Test [12] in a line: ATG_TGFb_CIS: Attagene CIS-FACTORIAL HepG2 Assay for human Transforming Growth Factor (TGF) (AID 2282967). The settings on record: HepG2 Attagene CIS TGFb reporter, mRNA transcription; actives raise or lower the signal. The gist of the method:
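Cells were dosed for 24 hours, after which total RNA was reverse-transcribed and reporter sequences amplified, labeled and sized by capillary electrophoresis. Activity was fitted in both directions against DMSO.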

Test [13] is described as follows: ATG_VDRE_CIS: Attagene CIS-FACTORIAL HepG2 Assay for human Vitamin D Receptor Element (VDRE) (AID 2282968). The settings on record: HepG2 VDRE cis-reporter transcription, actives raise or lower the signal. A digest of the protocol: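 Transient MRTU transfection of HepG2, 24 h compound exposure. Readout: reporter transcripts via RT-PCR and capillary electrophoresis, fluorescence. Bidirectional fit vs DMSO.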

Test [14] has as its target Nuclear receptor subfamily 1 group I member 3 (Homo sapiens) (UniProt Q14994). Description: ATG_CAR_TRANS: Attagene TRANS-FACTORIAL HepG2 Assay for human Constitutive Androstane Receptor (CAR) (AID 2282969; active means hit-call score of the fitted dose curve at least 0.9, where 1 is the maximum;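 further: activators raise reporter mRNA above DMSO so AC50 marks induction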). To be noted: HepG2 Attagene TRANS-FACTORIAL CAR reporter. A digest of the protocol:
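Transiently transfected HepG2, multiplex TRANS reporters (CAR-Gal4 chimera driving GAL4-UAS reporter). 24 h dosing. Readout: reporter transcript by RT-PCR + capillary electrophoresis, fluorescence intensity; positive direction vs DMSO.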

Test [15] addresses Steroid hormone receptor ERR1 (Homo sapiens) (UniProt P11474). Put plainly: ATG_ERRa_TRANS: Attagene TRANS-FACTORIAL HepG2 Assay for human Estrogen-Related Receptor alpha (ERRa) (AID 2282971; active means hit-call score of the fitted dose curve at least 0.9, where 1 is the maximum). To be noted: HepG2 Attagene TRANS reporter, ERRa transactivation. The gist of the method:
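Reporter transcript induction was quantified by RT-PCR and capillary electrophoresis of FAM-labelled, HpaI-cut products after 24 h treatment of HepG2 cells carrying transiently transfected GAL4-UAS reporter units and an exogenous ERRa-Gal4 fusion; activity scored as increase over DMSO.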

For test [16], the target named is X-box-binding protein 1 (Homo sapiens) (UniProt P17861). Put plainly: ATG_Xbp1_CIS: Attagene CIS-FACTORIAL HepG2 Assay for human X-box Binding Protein 1 (XBP1) (AID 2282972). To be noted: HepG2 XBP1 cis-element reporter, Attagene multiplex; actives raise or lower the signal. A digest of the protocol:
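Read-out: fluorescent reporter mRNA fragments resolved by capillary electrophoresis after RT-PCR. Human HepG2 liver cells carried transfected cis-promoter reporter units and were exposed to chemicals for 24 hours. Gain or loss of signal fitted relative to DMSO baseline.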

Test [17] is described as follows: ATG_M_19_TRANS: Attagene TRANS-FACTORIAL HepG2 Assay for M19 Transcription Factor (Internal Marker) (AID 2282974; active means hit-call score of the fitted dose curve at least 0.9, where 1 is the maximum). To be noted: HepG2 Attagene TRANS-FACTORIAL M19 internal marker reporter. A digest of the protocol:
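Measured here: internal-marker reporter transcript from HepG2 cells transfected with MRTUs, harvested at 24 h. cDNA PCR products were 6-FAM labelled by primer extension, cut with HpaI for 2 h at 37 C, and resolved by CE.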

The nature of test [18]: ATG_RORE_CIS: Attagene CIS-FACTORIAL HepG2 Assay for human RAR-related Orphan Receptor Element (RORE) (AID 2282959). The settings on record: HepG2 Attagene cis-factorial RORE reporter, mRNA; actives raise or lower the signal. A digest of the protocol:
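Fluorescence intensity of reporter-specific cDNA fragments, separated by capillary electrophoresis, gives the signal. Source: HepG2 liver cells transiently transfected with cis-element reporters and exposed 24 h; DMSO-normalized bidirectional fit.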

Test [19] has as its target Estrogen receptor (Homo sapiens) (UniProt P03372). Put plainly: ATG_ERa_TRANS: Attagene TRANS-FACTORIAL HepG2 Assay for human Estrogen Receptor alpha (ERa) (AID 2282970; active means hit-call score of the fitted dose curve at least 0.9, where 1 is the maximum). To be noted: HepG2 Attagene TRANS ERa GAL4 reporter, mRNA. A digest of the protocol: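 Liver-derived HepG2 cells expressing chimeric nuclear receptor-Gal4 proteins from transient transfection were exposed for 24 hours. Gain of reporter mRNA signal versus DMSO, read by capillary electrophoresis of FAM-labelled PCR products, was recorded.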

Inconclusive results are not listed. Active and inactive are the calls of the source. How the source made its calls, unless noted: active means hit-call score of the fitted dose curve at least 0.9, where 1 is the maximum; inactive means score below 0.9.

Estrogen receptor (Homo sapiens), sequence (P03372 whole entry, looked up, the tested form may be a part): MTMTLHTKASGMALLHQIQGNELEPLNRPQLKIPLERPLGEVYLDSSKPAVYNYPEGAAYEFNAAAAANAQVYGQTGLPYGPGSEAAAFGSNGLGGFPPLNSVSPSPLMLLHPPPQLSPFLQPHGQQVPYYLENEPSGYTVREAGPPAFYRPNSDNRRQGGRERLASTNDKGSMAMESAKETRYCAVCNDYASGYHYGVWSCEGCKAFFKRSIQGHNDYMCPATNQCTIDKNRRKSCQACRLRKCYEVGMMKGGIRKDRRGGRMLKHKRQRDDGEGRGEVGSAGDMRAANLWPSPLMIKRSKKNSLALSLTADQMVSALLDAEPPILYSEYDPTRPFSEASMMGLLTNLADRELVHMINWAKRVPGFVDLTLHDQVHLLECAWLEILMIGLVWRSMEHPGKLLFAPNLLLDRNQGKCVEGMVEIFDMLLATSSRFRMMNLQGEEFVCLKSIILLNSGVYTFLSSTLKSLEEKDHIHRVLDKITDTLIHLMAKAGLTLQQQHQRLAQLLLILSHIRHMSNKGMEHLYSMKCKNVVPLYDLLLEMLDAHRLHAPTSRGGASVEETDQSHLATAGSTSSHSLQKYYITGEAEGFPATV
Steroid hormone receptor ERR1 (Homo sapiens), sequence (P11474 whole entry, looked up, the tested form may be a part): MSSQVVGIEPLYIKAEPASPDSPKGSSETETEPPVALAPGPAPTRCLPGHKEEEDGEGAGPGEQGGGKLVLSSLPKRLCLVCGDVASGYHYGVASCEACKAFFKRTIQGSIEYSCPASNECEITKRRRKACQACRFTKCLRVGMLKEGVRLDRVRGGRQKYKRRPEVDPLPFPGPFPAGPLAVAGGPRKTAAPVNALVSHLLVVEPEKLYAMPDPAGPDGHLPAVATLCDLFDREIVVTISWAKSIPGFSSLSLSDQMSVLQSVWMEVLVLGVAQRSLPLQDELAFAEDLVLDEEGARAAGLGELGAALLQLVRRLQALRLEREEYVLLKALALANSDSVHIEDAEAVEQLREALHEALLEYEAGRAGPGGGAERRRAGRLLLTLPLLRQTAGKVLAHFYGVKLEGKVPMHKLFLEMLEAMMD
Signal transducer and activator of transcription 3 (Homo sapiens), sequence (P40763 whole entry, looked up, the tested form may be a part): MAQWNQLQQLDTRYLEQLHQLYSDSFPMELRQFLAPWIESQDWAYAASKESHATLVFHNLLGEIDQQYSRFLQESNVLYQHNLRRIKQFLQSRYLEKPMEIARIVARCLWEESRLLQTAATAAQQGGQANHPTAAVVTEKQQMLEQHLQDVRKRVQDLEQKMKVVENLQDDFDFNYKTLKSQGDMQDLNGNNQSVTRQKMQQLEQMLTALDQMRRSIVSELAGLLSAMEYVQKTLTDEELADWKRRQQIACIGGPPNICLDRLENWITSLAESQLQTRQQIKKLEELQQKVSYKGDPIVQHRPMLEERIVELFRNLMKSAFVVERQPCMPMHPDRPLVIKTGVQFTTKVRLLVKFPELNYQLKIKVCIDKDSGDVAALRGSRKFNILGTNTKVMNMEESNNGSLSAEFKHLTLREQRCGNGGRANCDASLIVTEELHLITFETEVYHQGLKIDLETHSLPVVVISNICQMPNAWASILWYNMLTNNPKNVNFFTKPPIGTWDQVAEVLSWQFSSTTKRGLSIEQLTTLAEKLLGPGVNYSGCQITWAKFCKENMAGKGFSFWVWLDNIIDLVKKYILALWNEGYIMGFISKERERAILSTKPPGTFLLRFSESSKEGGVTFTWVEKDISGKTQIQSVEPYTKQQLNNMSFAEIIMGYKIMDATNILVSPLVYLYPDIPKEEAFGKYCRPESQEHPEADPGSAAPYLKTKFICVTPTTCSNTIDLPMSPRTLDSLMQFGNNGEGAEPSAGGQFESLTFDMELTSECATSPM
Nuclear receptor subfamily 1 group I member 3 (Homo sapiens), sequence (Q14994 whole entry, looked up, the tested form may be a part): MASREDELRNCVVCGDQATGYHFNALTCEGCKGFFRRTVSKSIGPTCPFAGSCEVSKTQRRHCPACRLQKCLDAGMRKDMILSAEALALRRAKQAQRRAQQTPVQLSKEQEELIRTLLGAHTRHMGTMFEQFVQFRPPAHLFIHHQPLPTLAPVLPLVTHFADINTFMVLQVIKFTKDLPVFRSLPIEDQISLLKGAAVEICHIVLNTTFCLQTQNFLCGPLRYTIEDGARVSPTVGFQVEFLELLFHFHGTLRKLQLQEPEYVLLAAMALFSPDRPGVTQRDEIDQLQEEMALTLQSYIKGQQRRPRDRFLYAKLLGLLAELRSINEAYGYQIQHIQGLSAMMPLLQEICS
X-box-binding protein 1 (Homo sapiens), sequence (P17861 whole entry, looked up, the tested form may be a part): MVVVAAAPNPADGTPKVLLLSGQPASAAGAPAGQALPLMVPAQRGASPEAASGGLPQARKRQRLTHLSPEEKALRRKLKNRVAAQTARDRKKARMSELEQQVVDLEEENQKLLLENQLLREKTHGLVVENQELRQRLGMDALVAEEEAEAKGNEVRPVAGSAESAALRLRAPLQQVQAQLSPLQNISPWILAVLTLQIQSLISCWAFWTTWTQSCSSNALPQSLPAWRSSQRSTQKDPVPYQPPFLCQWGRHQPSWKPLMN

Turning to `O=C1C2CC=CCC2C(=O)N1SC(Cl)(Cl)Cl` (centres undefined), the result in test [1], in test [2], in test [3], in test [4], in [5] and in [6] was inactive. Further, the call in [7], in test [8], in test [9], in test [10], in test [11] and in [12] was inactive. In addition, the molecule was called inactive in test [13], in test [14], in test [15], in test [16] and in test [17].
Usually AC50 stands for the concentration at which the activity in the assay is half-maximal. `Nc1cnn(-c2ccccc2)c(=O)c1Cl`: the result in test [2], in [4], in [18], in test [5], in test [6] and in test [7] was inactive. For the same molecule, the molecule was called inactive in test [8], in test [9], in [10], in test [11], in test [12] and in test [13]. For the same molecule, the molecule was classed as inactive in test [14], in test [19], in test [16] and in test [17]. In addition, in [3], the AC50 was 81.5 µM (active).
In the case of `COC(=O)c1c(C(F)F)nc(C(F)(F)F)c(C2=NCCS2)c1CC(C)C`, the molecule was classed as inactive in test [2], in [5], in test [6], in [7], in test [8] and in test [9]. For the same molecule, the result in test [10], in [11], in test [12], in [14], in [15] and in test [16] was inactive. The outcome in [17] was inactive. For the same molecule, the AC50 in test [3] was 0.123 µM (active); in test [4] it was 50 µM (active); in [18] it was 26.8 µM (active); in test [13], 0.879 µM (active).
On to `CCCCC(O)(Cn1cncn1)c1ccc(Cl)cc1Cl` (centres undefined), for which the outcome in test [1], in test [4], in test [5], in [6], in [7] and in test [10] was inactive. Further, the result in test [11], in test [12], in test [14] and in test [16] was inactive. The AC50 in [2] is 31 µM (active); in test [3], 13 µM (active); in [18], 24.7 µM (active); in test [8] it was 50 µM (active); in test [9] it was 65 µM (active); in [13] it was 23.6 µM (active).
`CO/N=C(/C1=NOCCO1)c1ccccc1Oc1ncnc(Oc2ccccc2Cl)c1F`: the AC50 was 5.03 µM (active) in test [1]; 9.47 µM (active) in test [2]; 0.483 µM (active) in test [3]; 1.25 µM (active) in test [7]; 0.574 µM (active) in [16]. Further, the call in [4], in test [18], in test [5], in test [6], in test [8] and in [9] was inactive. The molecule was called inactive in test [10], in [11], in [12], in test [14], in test [19] and in [17].
For the molecule `CCOc1cc(C(C)(C)C)ccc1C1COC(c2c(F)cccc2F)=N1` (centres undefined), the outcome in test [1], in [2], in [4], in [18], in test [5] and in [6] was inactive. Besides, the outcome in test [7], in test [8], in test [9], in [10], in [11] and in test [12] was inactive. Moreover, the molecule was called inactive in test [14], in test [15], in test [16] and in test [17]. Besides, the half-maximal activity concentration (AC50) in test [3] is 0.593 µM (active); in test [13] it was 1.36 µM (active).
Consider `CCCN(CC)CC1COC2(CCC(C(C)(C)C)CC2)O1` (centres undefined), for which the AC50 in test [1] is 16.1 µM (active); in [2], 21.9 µM (active); in test [3], 13.5 µM (active); in test [18] it was 18.1 µM (active); in [5], 35.5 µM (active); in test [7] it was 24.5 µM (active). In addition, the AC50 was 86.3 µM (active) in test [8], 19.9 µM (active) in [12], 9.19 µM (active) in [13] and 25.3 µM (active) in test [16]. For the same molecule, the outcome in test [6], in test [9], in test [10], in [11], in test [14] and in test [19] was inactive. Further, the call in [17] was inactive.
